HCV inh – qHTS Assay for Inhibitors of Hepatitis C Virus (HCV); Huh7.5.1 HCVcc-Cre infection, luciferase reporter, 44 h; Potency, µM (titrated, usually from 41.8 µM), hits mostly inhibitors; 3.4% of 340,000 active; active = well fitted inhibition curve with a large enough effect; inconclusive = small, poorly fitted or top-dose-only effect, or another doubt; inactive = no such curve, though single readings can be large or run the other way
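Cells (1,000/well) were plated 4 h before compound, then infected with HCVcc-Cre virus (~0.5 moi). After 44 h further culture, infection was read as luciferase luminescence following a 15 min substrate incubation at room temperature.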
Vaccinia mCherry – qHTS for Stage-Specific Inhibitors of Vaccinia Orthopoxvirus: mCherry Reporter Primary qHTS. Vaccinia virus mCherry reporter infection, fluorescence. Potency, µM (top dose mostly 36.5 µM), usual class: inhibitors. 0.63% of 310,000 active; calls by dose curve; tested in A549 cells; note: nearly all actives have a fitted effect of over 35% in size
HCMV inh – qHTS Assay for inhibitors of the human cytomegalovirus (HCMV); AID 1259415, 2018; HFF cells, HCMV-luciferase reporter, 72 h; active compounds read low; 4.5% of 410,000 active; activity change, negative = inhibition, % at 57.5 µM; in the data active = activity change below about -60%; inconclusive = no clear call, values can overlap the other calls; inactive = above about -39%
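Inhibition of viral replication was scored as loss of reporter luminescence in HFFs infected with HCMV-luciferase (MOI 1 PFU/cell) for 72 h; compounds tested at 2 doses, normalized to buffer and Salinomycin controls.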
FMDV inh – High Throughput Screening for Foot and Mouth Disease Virus Antivirals; FMDV antiviral cell-based qHTS; Potency, µM (series often up to 57.9 µM), most hits filed as inhibitors; 1.2% of 410,000 active; AID 1159524, 2015; calls by dose curve; tested in HEK293T cells; note: read-out not given here; nearly all actives have a fitted effect of over 45% in size
VACV Venus inh – qHTS for Stage-Specific Inhibitors of Vaccinia Orthopoxvirus: Venus Reporter Primary qHTS; Vaccinia virus Venus reporter expression, fluorescence; Potency, µM (series often up to 36.5 µM), hits mostly inhibitors; 0.46% of 330,000 active; calls by dose curve; tested in A549 cells; note: nearly all actives have a fitted effect of over 30% in size
Numbers stand for hits; [ ] = remark or other dose. An excerpt weighted towards active compounds, which were near 7.3% of everything screened.

Cc1cc(C)nc(S[C@H]2C[C@@H](C(=O)N3CCN(c4ccccc4F)CC3)N(Cc3ccccc3C(F)(F)F)C2)n1 was read as Vaccinia mCherry inactive, FMDV inh inactive and VACV Venus inh inactive.
CCOC(=O)c1ccc(NC(=O)CCc2nc(-c3ccccc3Cl)no2)cc1 was read as HCV inh 11µM, HCMV inh inactive and FMDV inh inactive.
For O=C(NNC1=C(C(=O)C(F)(F)F)CCC1)c1ccccc1O the results were HCV inh inactive, Vaccinia mCherry inactive[1.46 µM], HCMV inh inactive, FMDV inh inactive and VACV Venus inh inactive.
Screening CC1(c2ccccc2)NC(=O)N(CC(=O)NCC2CCCO2)C1=O (centres undefined) returned HCV inh inactive, Vaccinia mCherry inactive, HCMV inh inactive, FMDV inh inactive and VACV Venus inh inactive.
COc1ccc(CCNc2oc(COc3ccc(Br)cc3)nc2C#N)cc1OC was read as HCV inh inconclusive, Vaccinia mCherry inactive, HCMV inh inactive, FMDV inh 31.6µM and VACV Venus inh inactive.
For Cc1ccc(S(=O)(=O)Nc2ncnc3sc(C)c(C)c23)cc1 the results were HCV inh inactive, Vaccinia mCherry inactive, HCMV inh inactive, FMDV inh inactive and VACV Venus inh inactive.
`C[C@H](NC(=O)c1nc[nH]c1C(=O)N[C@H](C)c1ccccc1)C(=O)OC(C)(C)C` gave HCV inh 12.6µM, Vaccinia mCherry inconclusive, HCMV inh inactive, FMDV inh inactive and VACV Venus inh inactive.
CCCCN(C)CCNC(=O)c1cc2c(=O)n(C)c3ccccc3c2n1C was read as Vaccinia mCherry inactive[7.34 µM], HCMV inh inactive, FMDV inh inactive and VACV Venus inh inactive[7.34 µM].
Screening COc1ccc(CN2CC(=O)N(c3ccc(Cl)cc3)C2=S)cc1OC returned HCV inh inactive, Vaccinia mCherry inactive, HCMV inh inactive, FMDV inh inactive and VACV Venus inh inactive.
Screening Cc1cccc(N2CCN(C(=O)C3CCCN(S(=O)(=O)c4ccc5c(c4)oc(=O)n5C)C3)CC2)c1C (centres undefined) returned Vaccinia mCherry inconclusive, HCMV inh inconclusive, FMDV inh 11µM and VACV Venus inh inconclusive.
`CCCCN(C)CCCNC(=O)c1cc(-c2ccc(Br)s2)nc2ccccc12` gave Vaccinia mCherry inactive[7.34 µM], HCMV inh -68, FMDV inh inactive and VACV Venus inh inactive[7.34 µM].
Screening CN(CC(=O)Nc1ccccc1Br)C(=O)CNC(=O)c1ccc(Oc2ccccc2)cc1 returned HCV inh inconclusive, HCMV inh -63.0 and FMDV inh inactive.
For Cc1cc(-c2sccc2Br)nc(-n2cccc2)n1 the results were HCV inh 13µM, Vaccinia mCherry inactive, HCMV inh inactive, FMDV inh inactive and VACV Venus inh inactive.
Screening CN(Cc1cccs1)[C@H]1CC[C@@]23CCCN2C(=O)CCC[C@H]3[C@H]1Cc1ccccc1 returned HCMV inh inactive.
For Nc1c(Cl)cc(/C=C2\C=Cc3ccccc32)cc1Cl the results were Vaccinia mCherry inactive and VACV Venus inh inactive.
`O=c1[nH]c(=S)[nH]c(O)c1N=Nc1ccc2c(c1)OCCO2` gave HCV inh inactive, Vaccinia mCherry inactive, HCMV inh inconclusive, FMDV inh inactive and VACV Venus inh inactive.

From PubChem BioAssay
